Results from PubChem BioAssay AID463173 (ICCB-Longwood Screening Facility, Harvard Medical School, 2010).
Screen size: about 52,000 compounds; about 4,300 (8.3%) were called active. No stated cut-off is given here; in the data, active means survival mostly below about 52% (no sharp cut-off); inactive means mostly above about 56%. The list comes from a sample in which actives are over-represented; it also holds similar structures and randomly drawn compounds.

The compounds below were run on DeltatarO mutant (assay: S. aureus survival, RN4220 and DeltatarO strains – OD600, teichoic acid synthesis inhibitors, primary screen (AID 463173)). Settings: S. aureus RN4220 wild type/DeltatarO growth, OD600, 18 h, active compounds read low, screened at 18.75 µg/mL (by protocol).

Structure (SMILES) | survival
Cc1ccc(S(=O)(=O)NCCc2nnc3ccc(SCc4ccccc4F)nn23)cc1 | 76% (inactive)
Cc1ccc(CNC(=O)C2CCCN(c3nn4cc(-c5ccc(C)cc5)nc4s3)C2)cc1 (stereo unspecified) | 93% (inactive)
Cc1ccn2c(=O)cc(CSc3nnc(C)s3)nc2c1 | 77% (inactive)
Cc1c(/C=C(\C#N)C(=O)Nc2cccc(Cl)c2)c2ccccc2n1Cc1ccccc1Cl | 123% (inactive)
O=C(O)CCC(=O)Nc1sc2c(c1C(=O)Nc1ccccc1)CCCCC2 | 92% (inactive)
COc1ccc(C(=O)Nc2ccc3oc(-c4ccc(OC)cc4)nc3c2)cc1 | 60% (inactive)
CCOCCCNC(=O)C(=O)Nc1c2c(nn1-c1ccc(OC)cc1)CSC2 | 83% (inactive)
CCOC(=O)c1ccc(N2CCN(c3cccc(Cl)c3)CC2)c(NC(=O)Nc2ccc(Cl)cc2)c1 | 92% (inactive)
Cc1cc(C)cc(NC(=O)Cn2nnc(C(=O)NCc3ccccc3Cl)c2N)c1 | 72% (inactive)
Cc1cccc(C)c1Nc1c(-c2ccccn2)nc2c(C)cccn12 | 51% (inactive)
CC1CCC2C(C1)Nc1c(C(=O)O)cccc1C2(C)C (stereo unspecified) | 40% (active)
CCCCNc1cc(N2CCN(C3CCCCC3)CC2)c2noc3c2c1C(=O)c1ccccc1-3 | -5% (active)
CCc1ccccc1NS(=O)(=O)c1ccc2[nH]cc(C(=O)NC3CCCC3)c(=O)c2c1 | 33% (active)
Cc1ccccc1N1CCN(S(=O)(=O)c2nnc(NC(=O)c3ccccc3)s2)CC1 | 26% (active)
CCn1ccc2cc(S(=O)(=O)N3CCCN(C(=O)Nc4ccc(C)cc4)CC3)ccc21 | 73% (inactive)
COC(=O)CC1Oc2ccc(C)cc2-n2cc(-c3ccc(C)cc3)nc21 (stereo unspecified) | 37% (active)
CCc1cccc(C)c1NC(=O)C1CCN(S(=O)(=O)c2cc(Br)cc3c2N(C(C)=O)CC3)CC1 | 59% (inactive)
Cc1ccc(Cn2c(CO)cnc2SCC(=O)NCc2ccccc2Cl)cc1 | 73% (inactive)
CCCC(=O)C1=C(c2ccc(C)cc2)N(C(=O)CCC)n2cnnc2S1 | 130% (inactive)
O=C(O)Cn1nnnc1SCC(=O)Nc1ccc(F)cc1F | 75% (inactive)
Cc1cc(C)nc(NS(=O)(=O)c2ccc(NC(=O)COc3ccc(Cl)cc3C)cc2)n1 | 63% (inactive)
CC1CCN(c2oc(-c3cccs3)nc2S(=O)(=O)c2ccccc2)CC1 | 35% (active)

Structure (SMILES) | survival
Cc1ccc(-c2nc(C(=O)NCc3ccc(Cl)cc3)c3n2CCCCC3)cc1 | 56% (inactive)
O=C(Cn1ccc2cc(S(=O)(=O)N3CCCCC3)ccc21)NCCc1ccccc1Cl | -4% (active)
CC(C)c1ccccc1NC(=O)CN1C(=O)c2cccc3cccc1c23 | 40% (active)
Cc1nc2ccn(Cc3cccnc3)c(=O)c2cc1C(=O)N1CCN(c2ccccc2)CC1 | 105% (inactive)
CCOC(=O)c1sc2ccccc2c1S(=O)(=O)NCc1ccc(F)cc1 | 94% (inactive)
CCN(CC)C(=O)Cn1c(=O)n(CCCCCC(=O)Nc2ccccc2)c(=O)c2sccc21 | 82% (inactive)
O=C1[C@@H]2CSC(c3ccc(Cl)cc3)N2C(=O)N1c1ccccc1 (stereo partly specified) | 71% (inactive)
Cc1ccc(N=Cc2ccc(C)o2)cc1 | 98% (inactive)
CCOC(=O)CC(NC(=O)CCc1c(C)nc2c(-c3ccccc3)c(C)nn2c1C)c1ccc(C)cc1 (stereo unspecified) | 63% (inactive)
COc1ccc(C(C)=O)cc1CSc1nc(NCc2ccccc2)c2ccccc2n1 | 89% (inactive)
CCOC(=O)c1ccc(NC(=O)CCc2c(C)nc3cc(-c4ccc(OC)cc4OC)nn3c2C)cc1 | 62% (inactive)
Cc1ccc(NS(=O)(=O)c2ccc3c4c(cccc24)C(=O)N3)c(C)c1 | 58% (inactive)
O=C(Nc1ccc2oc(-c3ccc4ccccc4c3)nc2c1)c1cc(Cl)ccc1Cl | 86% (inactive)
Cc1ccc(N(C(=O)c2ccco2)C(C(=O)NC2CCCC2)c2ccc(N(C)C)cc2)c(C)c1 (stereo unspecified) | 93% (inactive)
COc1ccc(CNC(=O)CCc2nc(-c3ccc(OC)cc3)no2)cc1 | 96% (inactive)
Cc1ccc(NC(=O)Nc2cccs2)c(C)c1 | 91% (inactive)
Cc1oc(-c2ccc(C(=O)NCCc3ccc(Cl)cc3)cc2)nc1CSc1ccccc1 | 83% (inactive)
COc1ccccc1/C=C/c1nc(C#N)c(N2CCN(C)CC2)o1 | 92% (inactive)
COc1ccc(CCN2C(=O)CN=C2Nc2ccc(F)cc2)cc1OC | 78% (inactive)
CC(=O)c1ccc(NC(=O)Cn2c(=O)c3cccn3c3ccccc32)cc1 | 42% (active)
Cc1ccc(S(=O)(=O)c2nnn3c2nc(NCc2ccc4c(c2)OCO4)c2sccc23)cc1 | 113% (inactive)
CCSc1ncc(Cl)c(C(=O)Nc2c(C(=O)Nc3cccc(C)c3)oc3ccccc23)n1 | 109% (inactive)

Structure (SMILES) | survival
CN(C(=O)CSc1nc2ccc(NC(=O)COc3ccc(Cl)cc3)cc2s1)c1ccccc1 | 72% (inactive)
COCCNC(=O)c1ccc(-c2nc(CS(=O)(=O)c3ccccc3)c(C)o2)cc1 | 119% (inactive)
COc1ccc2oc(=O)c(C(=O)N3CCC(C(N)=O)CC3)cc2c1 | 79% (inactive)
Cc1nn(CC(=O)Nc2cc(F)ccc2F)c(=O)c2cccn12 | 94% (inactive)
CCC1CN(C(=O)NCc2ccc(F)cc2)c2cc(Cl)ccc2O1 (stereo unspecified) | 39% (active)
O=C(NCCc1ccccc1)C1COc2ccccc2C1 (stereo unspecified) | 37% (active)
CCC(=O)N1c2ccccc2CC1C(=O)NCCc1ccccc1C (stereo unspecified) | 71% (inactive)
O=C(NCc1ccccc1Br)c1cnc2sc(N3CCCCCC3)nn2c1=O | 94% (inactive)
COc1cc(/C=C/c2nc(C#N)c(N3CCCCCC3)o2)cc(OC)c1OC | 85% (inactive)
COc1ccc(C(NC(C)=O)c2ccc(OC)cc2)cc1 | 77% (inactive)
COC(=O)c1ccccc1NC(=O)c1ncoc1-c1ccco1 | 62% (inactive)
CCOC(=O)c1cc(S(=O)(=O)N2CCN(c3ccc(OC)cc3)CC2)[nH]n1 | 128% (inactive)
CCOc1ccccc1CNC(=O)c1cc(-c2ccc(C)c(C)c2)nc2ccccc12 | 74% (inactive)
CCOc1ccccc1NC(=O)Cn1c(=O)n(-c2ccc(Cl)cc2)c(=O)c2oc3ccccc3c21 | 69% (inactive)
Cc1cc(=O)[nH]c2c(C)c(Cl)ccc12 | 93% (inactive)
Cc1ccc(CNC(=O)CCCCn2c(=O)c3ccccc3n(Cc3ccc(C)cc3)c2=O)cc1 | 67% (inactive)
Cc1ccccc1Cc1c(C)nc2nc(SCC(=O)NCCc3ccc(Cl)cc3)nn2c1C | 67% (inactive)
Cn1nnnc1SCCCNCc1cccc(OCc2ccccc2)c1 | 85% (inactive)
O=C(O)CCNC(=O)c1ccc(Br)o1 | 72% (inactive)
CCSc1nn(CC(=O)Nc2ccc(C(=O)OC)cc2)c(N)c1S(=O)(=O)c1ccc(C)cc1 | 37% (active)
Cc1cc(C)nc(SC2=CS(=O)(=O)c3ccccc32)n1 | 88% (inactive)
Cc1ccccc1CNC(=O)C1CCN(S(=O)(=O)Cc2ccccc2)CC1 | 75% (inactive)
